High-throughput results from PubChem BioAssay.
DAX1 inh-1: DAX1 (NR0B1) inhibition, primary screen; HEK293T StAR-luciferase reporter, SF-1/DAX-1 repression relief; inhibition, % at 6.8 µM; actives 1.1% (n = 370,000); AID 652010;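 active means inhibition above the mean over all tested compounds plus 3 SD, cut at about 3.6% in these data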;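 further: 0% = DAX-1 cells with DMSO and 100% = cells lacking DAX-1 with DMSO; higher inhibition means more luminescence from relief of DAX-1 repression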
hgDAF12 agonist: hgDAF-12 agonism, primary luciferase screen; HEK293 GAL4-hgDAF12 UAS-luciferase reporter, agonist luminescence; normalized to butyrate control; activation, % at 6.8 µM; actives 1.8% (n = 370,000); AID 687014;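 active means activation above a cutoff set at the mean of all screened compounds plus 3 SD, cut at about 10% in these data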;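 further: 0% = DMSO wells and 100% = sodium butyrate wells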
ssDAF-12 act: activators of S. stercoralis DAF-12 nuclear receptor. activation, % at 6.8 µM. AID 652126. actives 1% (n = 370,000). HEK293 ssDAF-12/GRIP1 lit1-tk-luc reporter, luminescence; % of 3 µM dafachronic acid response;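 active means activation above the mean over all tested compounds plus 3 SD, cut at about 0.9% in these data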;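 further: 0% = DMSO-only wells and 100% = 3 µM delta7-dafachronic acid wells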
DAX1 inh-2: inhibits human nuclear receptor DAX1; HEK293 Gal4-DAX1 luciferase reporter, luminescence; inhibition, % at 6.75 µM; actives 0.99% (n = 340,000);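 active means inhibition above the mean over all tested compounds plus 3 SD, cut at about 4.2% in these data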;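 further: 0% = DAX1-transfected cells with DMSO and 100% = empty-vector control cells with DMSO; inhibition shows as a rise in luminescence from relieved DAX1 repression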
Target sequence (P51843 207-470 limits assumed): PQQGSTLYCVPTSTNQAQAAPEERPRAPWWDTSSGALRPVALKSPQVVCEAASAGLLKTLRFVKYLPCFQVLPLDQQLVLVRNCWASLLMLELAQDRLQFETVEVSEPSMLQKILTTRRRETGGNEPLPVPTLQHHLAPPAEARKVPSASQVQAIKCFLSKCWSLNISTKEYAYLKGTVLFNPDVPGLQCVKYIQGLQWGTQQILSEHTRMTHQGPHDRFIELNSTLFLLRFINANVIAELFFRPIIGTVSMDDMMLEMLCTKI
hcDAF-12 act: H. contortus DAF-12 activation, primary screen; HEK293 hcDAF-12 lit1-tk-luc reporter, luminescence; 0% DMSO, 100% Δ7-dafachronic acid; activation, % at 6.8 µM; actives 1.4% (n = 370,000); AID 652067;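 active means activation above the mean of all tested compounds plus 3 SD, cut at about 5.5% in these data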;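 further: 100% = response to 3 µM Δ7-dafachronic acid high control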
GAA850 FXN act: increases GAA850 frataxin promoter reporter activity | HEK293 lucGAA850 FXN promoter luciferase reporter, 24 h; percent of 10 µM SAHA response | activation, % at 6 µM | actives 0.56% (n = 360,000) | AID 540364;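 active means activation above the average of all compounds screened plus 3 SD, cutoff fixed separately per campaign, cut at about 7.5% in these data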;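 further: 0% = DMSO wells and 100% = 10 µM SAHA wells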
DAX1 conf: confirmation of human DAX1 (NR0B1) inhibitors; AID 652134; shares compounds with DAX1 inh-1; HEK293T StAR-promoter luciferase reporter, SF-1/DAX-1 repression; actives 87% (n = 2,400); inhibition, % at 6.8 µM;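 active means inhibition above the average of every tested compound plus 3 SD, cut at about 3.8% in these data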;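 further: 0% = DAX-1 cells with DMSO and 100% = no DAX-1 control cells with DMSO; active compounds raise luminescence by relieving repression of the StAR reporter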
Target sequence (P51843 whole entry, looked up): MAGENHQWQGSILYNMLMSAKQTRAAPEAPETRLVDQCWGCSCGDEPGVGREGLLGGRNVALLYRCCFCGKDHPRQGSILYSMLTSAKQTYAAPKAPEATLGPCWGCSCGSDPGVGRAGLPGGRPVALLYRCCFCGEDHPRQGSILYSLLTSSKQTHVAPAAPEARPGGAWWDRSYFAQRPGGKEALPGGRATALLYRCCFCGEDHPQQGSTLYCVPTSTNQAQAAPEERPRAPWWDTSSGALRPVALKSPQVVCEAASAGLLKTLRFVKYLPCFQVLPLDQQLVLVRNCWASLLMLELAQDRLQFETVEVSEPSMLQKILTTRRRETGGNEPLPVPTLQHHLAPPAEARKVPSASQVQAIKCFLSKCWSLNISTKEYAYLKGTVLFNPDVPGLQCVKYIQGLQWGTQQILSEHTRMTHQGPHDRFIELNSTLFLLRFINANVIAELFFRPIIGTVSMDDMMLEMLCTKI
SF1 AF2mut Luc: counter-screen for DAX1 inhibitors: nonselective inhibitors with SF-1 AF2 mutant; shares compounds with DAX1 inh-1; HEK293 StAR-luciferase, luminescence; inhibition, % at 6.8 µM; actives 78% (n = 2,400);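 active means inhibition above the mean of all tested compounds plus 3 SD, cut at about 3% in these data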;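 further: 0% = DAX-1 transfected cells with DMSO and 100% = cells without DAX-1 with DMSO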
LXR ag: counter-screen for hcDAF-12 agonists: agonists of human LXR-beta. shares compounds with hcDAF-12 act. AID 743027. HEK293 Gal4-LXR tk-luc reporter, luminescence, 24 h; normalized: DMSO 0%, positive control 100%. 3,400 tested, under 10 active. activation, % at 6.8 µM;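 active means mean percent activation of the reporter above a cutoff set as the average over tested compounds plus their standard deviation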
hcDAF12 conf: hcDAF-12 agonism, confirmation assay; actives 61% (n = 3,400); HEK293 hcDAF-12 lit1-tk-luc reporter, luminescence; % of Δ7-dafachronic acid response; shares compounds with hcDAF-12 act; activation, % at 6.8 µM;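 active means mean activation across triplicate tests above the threshold derived from the earlier primary screen, cut at about 5.5% in these data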;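 further: 0% = DMSO only wells and 100% = 3 µM Δ7-dafachronic acid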
hgDAF12 conf: confirmation of H. glycines DAF-12 agonists. HEK293 GAL4-hgDAF12 luciferase reporter, agonist mode; percent of butyrate response. actives 80% (n = 3,300). activation, % at 6.8 µM. shares compounds with hgDAF12 agonist;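 active means mean activation over triplicate wells above the hit cutoff derived from the earlier primary screen, cut at about 11% in these data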;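 further: 0% = DMSO low control and 100% = 2 mM sodium butyrate high control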
LXRb DAF12 ctr: counter-screen for DAF-12 agonists: agonists of human LXR-beta; HEK293 Gal4-LXR luciferase reporter, 24 h; activation, % at 6.8 µM; 3,300 tested, under 10 active; shares compounds with hgDAF12 agonist;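 active means mean activation of the triplicate above a set limit carried over from the primary screen, none filed active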
Numbers without * were called inactive; . = not tested or not shown. Most compounds without a hit are left out; they make up all but 4.5% or so of the library.

SMILES	DAX1 inh-1	hgDAF12 agonist	ssDAF-12 act	DAX1 inh-2	hcDAF-12 act	GAA850 FXN act	DAX1 conf	SF1 AF2mut Luc	LXR ag	hcDAF12 conf	hgDAF12 conf	LXRb DAF12 ctr
O=S1(=O)CC(c2ccccc2)=NN=C(c2ccccc2)C1	7.6*	16.6*	1.5*	3.1	9.5*	2.0	11.1*	3.9*	1.3	8.5*	15.5*	1.0
COC(=O)c1sc(N2C(=O)c3oc4ccccc4c(=O)c3C2c2cccc(O)c2)nc1C (configuration not stated)	0.4	-0.9	-1.1	0.7	0.4	3.1	.	.	.	.	.	.
Cc1ccc(NC(=S)NNC(=O)CSc2nc3sc4c(c3c(=O)n2-c2ccccc2)CCCC4)cc1	1.3	0.2	-1.1	.	0.9	.	.	.	.	.	.	.
CCOc1ccc(/C=C\C(C)=N\O)cc1	4.9*	13.5*	0.4	2.4	1.6	7.1	8.2*	6.9*	.	.	13.4*	0.5
C/C(=N/NS(=O)(=O)c1ccc(Br)cc1)c1c[nH]c2ccccc12	0.7	1.0	-0.5	1.4	-0.3	1.2	.	.	.	.	.	.
Nc1nnnn1/N=C/c1ccc(O)cc1	0.4	-1.4	-1.3	2.2	-1.1	-0.8	.	.	.	.	.	.
CCN(CC)C(=O)CC[C@H]1CC[C@]2(CCCN(C(=O)c3ccco3)C2)O1	0.6	0.7	-1.1	.	-1.8	.	.	.	.	.	.	.
COc1ccc(/C=C2\SC(=O)N(CCNC(=O)C3CC4C=CC3C4)C2=O)cc1 (configuration not stated)	5.5*	20.6*	-0.4	3.0	3.0	6.2	8.6*	4.3*	.	.	23.1*	0.8
Brc1ccc(CN2CCCc3nc(-c4ccccc4)ccc32)cc1	-1.3	4.8	0.8	.	2.4	.	.	.	.	.	.	.
NC(=O)C1CC(=O)N(c2ccc(OCc3ccc(Cl)c(Cl)c3)cc2)C1 (configuration not stated)	10.2*	24.7*	0.7	4.5*	5.8*	5.9	14.7*	9.3*	.	.	15.8*	0.8
CC(COc1ccc(Cl)cc1)CN1CCC(C(O)(c2ccccc2)c2ccccc2)CC1 (configuration not stated)	-1.2	1.9	-1.6	.	0.7	.	.	.	.	.	.	.
O=C(O)c1cc(-c2cccc3ccccc23)nc2ccccc12	-0.1	-0.2	-0.6	0.0	4.6	1.3	.	.	.	.	.	.
Cc1cc(-c2ccncc2)n2ncc(-c3ccccc3)c2n1	13.1*	19.3*	2.5*	.	10.8*	6.4	18.8*	9.5*	1.7	10.9*	22.9*	0.8
Clc1ccc(Cl)c(-c2nc(-c3ccncc3)no2)c1	-0.4	0.5	-1.0	1.2	2.5	1.9	.	.	.	.	.	.
CCN1C[C@@H]2[C@@H]3C(=O)N(C)C(=O)[C@@H]3[C@](Cc3ccccc3)(C1=O)N2C(=O)c1ccc(Cl)c(Cl)c1	-0.3	2.3	-1.2	1.6	-0.5	-1.1	.	.	.	.	.	.
Cc1ccc(/C=C2/CCc3c([nH]c4ccccc34)C2=O)cc1	5.3*	17.6*	0.8	2.8	10.1*	5.7	23.7*	9.1*	1.8	5.8*	21.6*	1.3
C/C(=N\NC(=O)c1ccc2ccccc2c1)c1cccs1	9.8*	13.5*	0.1	1.3	3.3	2.7	7.5*	5.0*	.	.	20.6*	0.9
CCC(=O)Nc1ccc2c(c1)ncn2-c1ccc(C)cc1	7.4*	13.4*	-0.3	1.6	2.6	7.3	9.0*	5.5*	.	.	11.0*	0.4
Cc1nc2nc(-c3ccccc3)cn2nc1C	4.8*	13.7*	0.1	3.2	6.2*	6.1	11.4*	5.1*	.	.	11.9*	0.8
CCOc1ccc(/C=N/Nc2ccccn2)cc1	5.8*	17.4*	0.7	1.0	6.0*	3.0	18.1*	10.1*	.	.	19.1*	1.2
COc1ccc2nc(NC(=O)Nc3ccccc3)sc2c1	11.3*	22.2*	0.6	0.0	8.1*	-1.4	14.1*	8.8*	2.0	5.1	23.1*	1.3
O=C(NN=C/C=C/c1ccco1)c1cc(-c2ccc(Cl)cc2)n[nH]1	-3.2	0.6	-0.6	.	0.0	.	.	.	.	.	.	.
CCOC(=O)C(=C1Nc2ccccc2N1)n1c(-c2cccnc2)nc2ccccc21	5.1*	14.9*	-0.1	.	2.5	.	7.7*	4.4*	.	.	13.3*	0.6
CC(=Nc1ccc(Cl)cc1N)c1c(O)cc(C)oc1=O	9.8*	24.5*	1.6*	.	10.3*	.	2.8	1.1	0.3	5.6*	15.8*	0.5
CC(/C=N/NC(=O)c1cc(-c2ccc(C)o2)[nH]n1)=C\c1ccccc1	-0.3	-2.1	-1.8	0.1	0.3	0.2	.	.	.	.	.	.
SMILES	DAX1 inh-1	hgDAF12 agonist	ssDAF-12 act	DAX1 inh-2	hcDAF-12 act	GAA850 FXN act	DAX1 conf	SF1 AF2mut Luc	LXR ag	hcDAF12 conf	hgDAF12 conf	LXRb DAF12 ctr
O=C(Nc1ccccc1)c1ccc(-c2ccc(F)cc2)s1	7.1*	13.3*	1.0*	1.6	5.4	2.0	11.3*	7.0*	.	.	17.6*	0.7
O=C(Nc1ccccc1F)NC1CC1	0.3	0.9	-1.2	2.9	0.5	1.0	.	.	.	.	.	.
COc1cc(SC)ccc1C(=O)Nc1ccc(C)cc1	5.5*	18.0*	2.1*	7.1*	14.1*	3.6	12.8*	9.9*	1.5	13.2*	20.1*	0.9
Cc1ccc(OCc2nc(-c3cccs3)no2)c([N+](=O)[O-])c1	12.0*	14.1*	1.9*	0.2	7.1*	1.7	14.9*	7.1*	1.4	7.6*	18.6*	1.2
Cc1ccccc1C(=O)c1cccn1CC(=O)NC(C)c1ccc2c(c1)OCCO2 (configuration not stated)	-0.4	-0.8	-1.7	-1.9	-1.3	-0.7	.	.	.	.	.	.
CN(CCc1ccccn1)C(=O)Cn1nc(-c2ccccc2)ccc1=O	-0.2	-1.9	-1.1	.	1.9	.	.	.	.	.	.	.
